Hits are enriched below; roughly 2.5% of the tested compounds scored in any of these assays.
aSyn 5UTR inh – MLPCN primary screen, SNCA 5' untranslated region; alpha-synuclein 5'UTR reporter, inhibitor activity; inhibition, % (tested at 7.5 µM); AID 1813, 2009; 0.82% of 300,000 active; in the data active means inhibition above about 60%;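 further: H4 neuroglioblastoma cells stably carrying SNCA 5'UTR luciferase fusion; 0% = DMSO wells and 100% = positive control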
ANO1 block – TMEM16A chloride channel inhibitors, primary screen, cell-based, HTS | Anoctamin-1 (Mus musculus), Q8BHY3 | 1.2% of 310,000 active | HEK293 TMEM16A/YFP iodide influx fluorescence, ionomycin | normalized B-score (activity score, 25-100; higher = stronger inhibition) at 10 µM;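 active means ratio plate-corrected score three or more library SD toward inhibition, starting fluorescence score within five deviations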;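 further: score derived from kinetic fluorescence span divided by baseline fluorescence per well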
KLF5 inhibitor – KLF5 expression inhibitors, primary screen, DLD-1 cells, luminescence; 0.23% of 290,000 active; inhibition, % at 5 µM; DLD-1 KLF5 promoter-luciferase reporter;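 active means inhibition above a per-plate limit of that plate's mean compound inhibition plus 3 SD, cut at about 60% in these data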;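 further: 0% = DMSO wells and 100% = LY294002 at 200 µM; higher means less KLF5 promoter-driven luciferase light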
TMEM16A act – TMEM16A chloride channel activators or potentiators, primary screen, cell-based, HTS; Anoctamin-1 (Mus musculus), Q8BHY3; AID 623877, 2012; 0.3% of 340,000 active; B-score at 10 µM; HEK293 TMEM16A/YFP-H148Q/I152L, iodide quench fluorescence; active compounds read low;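 active means fluorescence-ratio B-score plate-corrected deviation score at least 3 library SD below zero, with starting fluorescence score within 5 deviations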;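 further: channel opened by trigger with iodide after compound preincubation; score built on the fluorescence ratio of max minus min over baseline; more negative score means more quench and so TMEM16A activation or potentiation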
697 NFkB inh – inhibitors of PMA/ionomycin-induced NF-kB reporter, 697 cells, primary screen, B-cell NF-kB inhibitor project, cell-based, luminescence, uHTS | inhibition, % at 4 µM | AID 435022, 2010 | 697 B-cell NF-kB luciferase reporter, 16 h | 0.33% of 330,000 active; in the data active means inhibition above about 35%
Jurkat NFkB inh – inhibitors of induced NF-kB luciferase reporter, primary screen, TCR NF-kB activation inhibitor project, cell-based, luminescence, uHTS; Jurkat, PMA/ionomycin-induced NF-kB luciferase reporter; inhibition, % at 4 µM; 0.53% of 330,000 active; AID 435003, 2010; in the data active means inhibition above about 50%
* = called active by the depositor; i = inactive; ? = inconclusive; . = no result given.

SMILES	aSyn 5UTR inh	ANO1 block	KLF5 inhibitor	TMEM16A act	697 NFkB inh	Jurkat NFkB inh
COc1ccc(OCCOC(=O)CCS(=O)(=O)c2ccc(C)cc2)cc1	7	i	.	i	0	-8
Cc1ccc(C(=O)NCc2ccccn2)cc1S(=O)(=O)N1CCOCC1	.	.	.	i	-4	-2
CCOC(=O)c1cnc(-n2nc(C)cc2C)nc1NC1CCCCC1	35	100*	-27	i	-9	6
COc1cccc(-n2c(C)c(C(C)=O)c(C(C)=O)c2C)c1	0	i	-6	-13*	0	2
O=C(COC(=O)C1CCCN1C(=O)c1cccs1)Nc1ccc2c(c1)OCO2 (stereo unspecified)	11	i	28	-20*	9	-7
CSc1ccc2c(c1)C(N1CCN(C)CC1)Cc1ccccc1S2 (stereo unspecified)	-26	i	-21	i	15	-4
CCN1CCN(C(=O)CCc2nnc(CCc3ccccc3OC)o2)[C@@H](C)C1=O	-11	i	-7	i	-1	0
C/C(CS(=O)(=O)c1ccc(Cl)c(Cl)c1)=N/NC(N)=S	30	i	-5	-8.5*	-1	6
CCOC(=O)/C(C#N)=C/c1cn(CCOc2ccc(OC)cc2)c2ccccc12	1	i	26	i	6	-8
CCN1CCN(Cc2ccc(NC(=O)c3ccc(C)c(NC(=O)c4c[nH]c5cc(C(F)(F)F)ccc5c4=O)c3)cc2C(F)(F)F)CC1	113*	i	.	i	8	-23
CCCNC(=O)COc1ccc(-c2nn(C)c(=O)c3ccccc23)cc1	6	i	-21	i	-28	-7
O=C(Nc1ccc(NC(=O)c2ccc(Cl)c(S(=O)(=O)N3CCOCC3)c2)cc1)c1ccccc1	-15	i	-25	i	-37	37
COc1ccc(NC(C)=O)cc1S(=O)(=O)NC(C)c1ccc(-n2ccnc2)cc1 (stereo unspecified)	.	.	.	i	19	8
CC(=O)Nc1c(Cl)c(Cl)c2c(c1Cl)C(=O)c1cc(Cl)ccc1-2	.	.	.	i	.	.
CCCN1C(=O)CC(c2ccco2)Sc2ccccc21 (stereo unspecified)	34	i	-27	i	7	-3
C=CCN1C=CC(=CC=C(C#N)C#N)C=C1	-29	i	-20	-7.7*	-4	2
CC(=O)N1CCN(C(=O)c2ccc(S(=O)(=O)Nc3ccccc3F)cc2)CC1	.	.	.	i	24	-5
COc1ccc(C(=O)Nn2c(SCc3cccc([N+](=O)[O-])c3)nc3ccccc3c2=O)cc1	66*	i	-103	i	-111	-89
CC1Cc2nc(SCC(=O)Nc3ccc4c(c3)OCO4)n(CCc3ccccc3)c(=O)c2S1 (stereo unspecified)	17	i	13	-5.2*	3	-6
CCC(=O)Nc1ccc(-c2cc3ccccc3oc2=O)cc1	?	i	-144	i	27	-93
COc1cccc(OC)c1C(=O)NC(=S)NNC(=O)[C@H]1C[C@@H]1c1ccccc1	-5	i	1	i	22	10
O=C(CCl)Nc1ccccc1Sc1ccc(Cl)cc1	93*	i	-31	i	9	38
O=C(NC(=S)NNC(=O)c1cnccn1)c1ccc(F)cc1	70*	i	1	i	23	7
CCOC(=O)Cc1c(C)nc2c(-c3ccc(Cl)cc3)c(C)nn2c1C	8	i	5	-4.8*	-31	-1
CCc1c(C2(O)CCCCC2)[nH]c2cc(C(F)(F)F)ccc12	-6	100*	4	i	-21	-4
CCN1C[C@@H]2[C@@H]3C(=O)N(Cc4ccccc4)C(=O)[C@@H]3[C@](Cc3ccccc3)(C1=O)N2C(=O)c1ccc(Br)cc1	.	.	.	i	.	.
COc1cc(C(=O)NC(=S)N(C)Cc2ccccc2)cc(OC)c1OC	2	i	-23	i	10	8
O=[N+]([O-])c1ccc(NC(=S)N2CCc3ccccc32)cc1	.	100*	-9	i	-33	5

Bioassay records as filed in PubChem BioAssay.
